Laboratory results reported in the supplement of paper PMC11732987, “Enantioselective OTUD7B fragment discovery through chemoproteomics screening and high-throughput optimisation” (Communications Chemistry, 2025).

Tests used:
Test in all cases: log2 ratio of Biotin-Ahx-Ub-VS probe labelling (fragment/DMSO); higher = less target engagement (more negative = stronger competition), active = hit call of the paper (q ≤ 0.05, log2 ratio ≤ -1)
Details in all cases: compound concentration: 200 uM; treatment time: 3 h
USP9X = USP9X (UniProt Q93008)
Procedure, shortened: (§1)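 Fragment (200 µM) or vehicle was incubated for 3 h with triplicate HEK293T lysate samples of 495 µg, which were then treated with Biotin-Ahx-Ub-VS at 0.5 µM final for 1 h. Labelled DUBs were enriched on NeutrAvidin, digested with LysC and trypsin, and analysed by diaPASEF LC-MS/MS. Values are average log2 fragment/vehicle ratios from an unpaired t-test on global-median-normalised Spectronaut label-free quantities, using proteins with ≥2 unique peptides.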

UniProt O00487 = biological target: UniProt O00487
Procedure, shortened: as §1

UniProt O00507 = biological target: UniProt O00507
Procedure, shortened: as §1

UniProt P51784 = biological target: UniProt P51784
Procedure, shortened: as §1

UniProt Q5T2D3 = biological target: T1, UniProt Q5T2D3
T1 sequence (whole entry): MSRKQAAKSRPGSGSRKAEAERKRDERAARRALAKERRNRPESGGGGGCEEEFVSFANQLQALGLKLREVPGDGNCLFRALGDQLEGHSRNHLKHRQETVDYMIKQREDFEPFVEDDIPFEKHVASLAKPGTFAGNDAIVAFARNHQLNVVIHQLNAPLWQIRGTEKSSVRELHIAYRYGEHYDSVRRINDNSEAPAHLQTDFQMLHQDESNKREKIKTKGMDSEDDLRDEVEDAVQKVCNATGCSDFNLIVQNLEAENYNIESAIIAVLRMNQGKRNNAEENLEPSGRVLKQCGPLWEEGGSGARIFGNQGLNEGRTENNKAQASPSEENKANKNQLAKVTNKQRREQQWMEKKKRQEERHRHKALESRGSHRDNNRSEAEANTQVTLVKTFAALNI
Procedure, shortened: as §1

UniProt Q8TE49 = biological target: T2, UniProt Q8TE49
T2 sequence (whole entry): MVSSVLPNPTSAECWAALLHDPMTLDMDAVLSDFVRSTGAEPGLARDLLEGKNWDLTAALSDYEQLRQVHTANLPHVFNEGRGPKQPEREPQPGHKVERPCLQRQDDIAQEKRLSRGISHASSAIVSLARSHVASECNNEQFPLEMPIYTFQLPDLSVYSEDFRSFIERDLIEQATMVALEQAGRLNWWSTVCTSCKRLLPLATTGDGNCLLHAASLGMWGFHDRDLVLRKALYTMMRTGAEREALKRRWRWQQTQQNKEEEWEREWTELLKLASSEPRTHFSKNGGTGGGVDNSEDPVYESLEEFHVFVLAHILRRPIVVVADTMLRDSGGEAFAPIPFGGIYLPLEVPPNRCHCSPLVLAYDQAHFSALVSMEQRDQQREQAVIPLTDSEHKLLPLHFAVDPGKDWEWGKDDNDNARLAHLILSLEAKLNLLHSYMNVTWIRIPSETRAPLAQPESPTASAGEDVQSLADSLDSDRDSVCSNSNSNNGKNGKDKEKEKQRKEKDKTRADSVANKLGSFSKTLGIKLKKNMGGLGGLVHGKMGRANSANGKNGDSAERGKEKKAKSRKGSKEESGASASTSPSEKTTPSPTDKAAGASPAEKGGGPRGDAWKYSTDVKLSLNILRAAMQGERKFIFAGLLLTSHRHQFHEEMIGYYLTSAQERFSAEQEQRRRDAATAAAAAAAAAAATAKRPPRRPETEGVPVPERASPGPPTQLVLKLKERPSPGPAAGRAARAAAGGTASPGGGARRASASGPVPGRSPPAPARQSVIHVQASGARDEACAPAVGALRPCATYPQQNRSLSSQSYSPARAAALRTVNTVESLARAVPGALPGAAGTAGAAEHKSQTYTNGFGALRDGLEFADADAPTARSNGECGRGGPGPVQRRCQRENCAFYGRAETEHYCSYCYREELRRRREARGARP
Procedure, shortened: as §1

UniProt Q9P2H5 = biological target: T3, UniProt Q9P2H5
T3 sequence (whole entry): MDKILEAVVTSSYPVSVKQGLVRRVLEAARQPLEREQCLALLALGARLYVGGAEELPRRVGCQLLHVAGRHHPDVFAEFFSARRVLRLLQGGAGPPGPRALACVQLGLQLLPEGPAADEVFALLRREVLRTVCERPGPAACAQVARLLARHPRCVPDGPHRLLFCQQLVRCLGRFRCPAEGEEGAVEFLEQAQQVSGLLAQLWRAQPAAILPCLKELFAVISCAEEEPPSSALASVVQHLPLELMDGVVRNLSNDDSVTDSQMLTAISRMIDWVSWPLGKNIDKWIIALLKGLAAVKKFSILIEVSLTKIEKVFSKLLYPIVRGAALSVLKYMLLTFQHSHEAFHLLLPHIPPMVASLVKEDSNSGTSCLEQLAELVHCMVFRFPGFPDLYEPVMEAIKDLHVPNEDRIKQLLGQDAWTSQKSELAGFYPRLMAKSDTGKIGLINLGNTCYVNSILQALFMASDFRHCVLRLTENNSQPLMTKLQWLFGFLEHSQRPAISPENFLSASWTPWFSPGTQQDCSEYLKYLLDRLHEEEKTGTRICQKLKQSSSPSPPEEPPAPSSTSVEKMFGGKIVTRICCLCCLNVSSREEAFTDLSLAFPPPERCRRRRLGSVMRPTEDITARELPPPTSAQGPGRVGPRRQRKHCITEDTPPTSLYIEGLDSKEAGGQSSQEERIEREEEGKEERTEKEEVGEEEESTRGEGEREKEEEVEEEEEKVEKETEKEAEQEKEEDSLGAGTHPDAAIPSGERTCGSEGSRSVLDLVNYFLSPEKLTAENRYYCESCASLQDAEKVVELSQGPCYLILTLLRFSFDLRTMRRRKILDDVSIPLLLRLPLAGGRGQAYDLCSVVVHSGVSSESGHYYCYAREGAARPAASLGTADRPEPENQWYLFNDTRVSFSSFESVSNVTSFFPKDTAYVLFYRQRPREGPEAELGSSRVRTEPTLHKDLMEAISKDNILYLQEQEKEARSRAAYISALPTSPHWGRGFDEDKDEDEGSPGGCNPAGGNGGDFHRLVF
Procedure, shortened: as §1

UniProt Q9UGI0 = biological target: T4, UniProt Q9UGI0
T4 sequence (whole entry): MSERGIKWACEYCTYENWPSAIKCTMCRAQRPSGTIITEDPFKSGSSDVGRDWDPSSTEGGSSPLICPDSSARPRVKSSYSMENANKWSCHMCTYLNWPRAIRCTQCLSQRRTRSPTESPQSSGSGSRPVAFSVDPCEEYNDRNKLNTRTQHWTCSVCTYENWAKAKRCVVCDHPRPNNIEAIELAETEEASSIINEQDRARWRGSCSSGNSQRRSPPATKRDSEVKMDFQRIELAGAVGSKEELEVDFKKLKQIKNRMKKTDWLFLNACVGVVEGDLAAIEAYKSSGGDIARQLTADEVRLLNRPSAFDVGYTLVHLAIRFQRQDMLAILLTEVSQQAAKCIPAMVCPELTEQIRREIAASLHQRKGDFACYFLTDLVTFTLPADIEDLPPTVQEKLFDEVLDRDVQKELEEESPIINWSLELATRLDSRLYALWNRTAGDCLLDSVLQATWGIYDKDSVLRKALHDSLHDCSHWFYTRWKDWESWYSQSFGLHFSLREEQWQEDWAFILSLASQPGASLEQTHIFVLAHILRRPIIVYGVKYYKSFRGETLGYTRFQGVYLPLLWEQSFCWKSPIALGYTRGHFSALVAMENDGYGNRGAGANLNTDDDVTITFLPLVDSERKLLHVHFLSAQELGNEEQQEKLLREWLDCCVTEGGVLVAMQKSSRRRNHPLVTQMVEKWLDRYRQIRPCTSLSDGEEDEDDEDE
Procedure, shortened: as §1

YOD1 = biological target: T5, YOD1 (UniProt Q5VVQ6)
T5 sequence (whole entry): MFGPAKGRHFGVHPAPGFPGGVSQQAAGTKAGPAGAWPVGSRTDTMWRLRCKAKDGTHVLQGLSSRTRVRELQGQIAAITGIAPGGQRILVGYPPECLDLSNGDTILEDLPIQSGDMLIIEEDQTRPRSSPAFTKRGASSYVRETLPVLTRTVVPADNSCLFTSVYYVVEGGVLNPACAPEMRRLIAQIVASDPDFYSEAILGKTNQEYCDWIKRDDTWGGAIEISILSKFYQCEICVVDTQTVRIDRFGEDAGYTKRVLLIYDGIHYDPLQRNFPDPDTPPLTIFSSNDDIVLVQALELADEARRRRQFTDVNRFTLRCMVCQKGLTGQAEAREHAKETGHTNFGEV
Procedure, shortened: as §1

Measured: log2 ratio of Biotin-Ahx-Ub-VS probe labelling

UniProt P51784, sequence (P51784 whole entry): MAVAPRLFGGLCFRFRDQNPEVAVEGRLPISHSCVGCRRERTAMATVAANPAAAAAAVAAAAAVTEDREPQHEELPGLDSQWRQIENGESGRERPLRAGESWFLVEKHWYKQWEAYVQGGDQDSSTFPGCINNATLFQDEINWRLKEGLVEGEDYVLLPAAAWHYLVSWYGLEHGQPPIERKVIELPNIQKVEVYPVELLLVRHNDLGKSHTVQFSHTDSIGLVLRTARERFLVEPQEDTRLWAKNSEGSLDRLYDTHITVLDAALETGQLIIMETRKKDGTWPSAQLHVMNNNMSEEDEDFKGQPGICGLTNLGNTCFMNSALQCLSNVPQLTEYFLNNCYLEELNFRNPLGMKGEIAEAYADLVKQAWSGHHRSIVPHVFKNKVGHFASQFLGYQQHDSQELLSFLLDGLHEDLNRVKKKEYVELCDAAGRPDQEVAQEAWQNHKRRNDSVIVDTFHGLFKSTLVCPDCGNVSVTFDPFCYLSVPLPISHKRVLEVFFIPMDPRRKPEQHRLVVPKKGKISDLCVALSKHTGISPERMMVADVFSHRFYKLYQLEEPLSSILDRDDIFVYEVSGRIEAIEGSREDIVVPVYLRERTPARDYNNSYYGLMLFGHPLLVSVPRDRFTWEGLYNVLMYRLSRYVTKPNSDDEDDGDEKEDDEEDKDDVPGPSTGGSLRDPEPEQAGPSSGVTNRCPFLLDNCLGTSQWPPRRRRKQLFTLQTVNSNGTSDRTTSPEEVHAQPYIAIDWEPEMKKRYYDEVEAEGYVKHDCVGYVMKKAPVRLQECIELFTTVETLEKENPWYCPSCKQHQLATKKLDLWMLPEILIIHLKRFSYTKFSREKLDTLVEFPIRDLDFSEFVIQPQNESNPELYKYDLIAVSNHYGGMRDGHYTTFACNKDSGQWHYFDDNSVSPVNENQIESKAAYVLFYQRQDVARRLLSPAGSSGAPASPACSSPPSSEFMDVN
USP9X, sequence (Q93008 whole entry, the tested form may be a part): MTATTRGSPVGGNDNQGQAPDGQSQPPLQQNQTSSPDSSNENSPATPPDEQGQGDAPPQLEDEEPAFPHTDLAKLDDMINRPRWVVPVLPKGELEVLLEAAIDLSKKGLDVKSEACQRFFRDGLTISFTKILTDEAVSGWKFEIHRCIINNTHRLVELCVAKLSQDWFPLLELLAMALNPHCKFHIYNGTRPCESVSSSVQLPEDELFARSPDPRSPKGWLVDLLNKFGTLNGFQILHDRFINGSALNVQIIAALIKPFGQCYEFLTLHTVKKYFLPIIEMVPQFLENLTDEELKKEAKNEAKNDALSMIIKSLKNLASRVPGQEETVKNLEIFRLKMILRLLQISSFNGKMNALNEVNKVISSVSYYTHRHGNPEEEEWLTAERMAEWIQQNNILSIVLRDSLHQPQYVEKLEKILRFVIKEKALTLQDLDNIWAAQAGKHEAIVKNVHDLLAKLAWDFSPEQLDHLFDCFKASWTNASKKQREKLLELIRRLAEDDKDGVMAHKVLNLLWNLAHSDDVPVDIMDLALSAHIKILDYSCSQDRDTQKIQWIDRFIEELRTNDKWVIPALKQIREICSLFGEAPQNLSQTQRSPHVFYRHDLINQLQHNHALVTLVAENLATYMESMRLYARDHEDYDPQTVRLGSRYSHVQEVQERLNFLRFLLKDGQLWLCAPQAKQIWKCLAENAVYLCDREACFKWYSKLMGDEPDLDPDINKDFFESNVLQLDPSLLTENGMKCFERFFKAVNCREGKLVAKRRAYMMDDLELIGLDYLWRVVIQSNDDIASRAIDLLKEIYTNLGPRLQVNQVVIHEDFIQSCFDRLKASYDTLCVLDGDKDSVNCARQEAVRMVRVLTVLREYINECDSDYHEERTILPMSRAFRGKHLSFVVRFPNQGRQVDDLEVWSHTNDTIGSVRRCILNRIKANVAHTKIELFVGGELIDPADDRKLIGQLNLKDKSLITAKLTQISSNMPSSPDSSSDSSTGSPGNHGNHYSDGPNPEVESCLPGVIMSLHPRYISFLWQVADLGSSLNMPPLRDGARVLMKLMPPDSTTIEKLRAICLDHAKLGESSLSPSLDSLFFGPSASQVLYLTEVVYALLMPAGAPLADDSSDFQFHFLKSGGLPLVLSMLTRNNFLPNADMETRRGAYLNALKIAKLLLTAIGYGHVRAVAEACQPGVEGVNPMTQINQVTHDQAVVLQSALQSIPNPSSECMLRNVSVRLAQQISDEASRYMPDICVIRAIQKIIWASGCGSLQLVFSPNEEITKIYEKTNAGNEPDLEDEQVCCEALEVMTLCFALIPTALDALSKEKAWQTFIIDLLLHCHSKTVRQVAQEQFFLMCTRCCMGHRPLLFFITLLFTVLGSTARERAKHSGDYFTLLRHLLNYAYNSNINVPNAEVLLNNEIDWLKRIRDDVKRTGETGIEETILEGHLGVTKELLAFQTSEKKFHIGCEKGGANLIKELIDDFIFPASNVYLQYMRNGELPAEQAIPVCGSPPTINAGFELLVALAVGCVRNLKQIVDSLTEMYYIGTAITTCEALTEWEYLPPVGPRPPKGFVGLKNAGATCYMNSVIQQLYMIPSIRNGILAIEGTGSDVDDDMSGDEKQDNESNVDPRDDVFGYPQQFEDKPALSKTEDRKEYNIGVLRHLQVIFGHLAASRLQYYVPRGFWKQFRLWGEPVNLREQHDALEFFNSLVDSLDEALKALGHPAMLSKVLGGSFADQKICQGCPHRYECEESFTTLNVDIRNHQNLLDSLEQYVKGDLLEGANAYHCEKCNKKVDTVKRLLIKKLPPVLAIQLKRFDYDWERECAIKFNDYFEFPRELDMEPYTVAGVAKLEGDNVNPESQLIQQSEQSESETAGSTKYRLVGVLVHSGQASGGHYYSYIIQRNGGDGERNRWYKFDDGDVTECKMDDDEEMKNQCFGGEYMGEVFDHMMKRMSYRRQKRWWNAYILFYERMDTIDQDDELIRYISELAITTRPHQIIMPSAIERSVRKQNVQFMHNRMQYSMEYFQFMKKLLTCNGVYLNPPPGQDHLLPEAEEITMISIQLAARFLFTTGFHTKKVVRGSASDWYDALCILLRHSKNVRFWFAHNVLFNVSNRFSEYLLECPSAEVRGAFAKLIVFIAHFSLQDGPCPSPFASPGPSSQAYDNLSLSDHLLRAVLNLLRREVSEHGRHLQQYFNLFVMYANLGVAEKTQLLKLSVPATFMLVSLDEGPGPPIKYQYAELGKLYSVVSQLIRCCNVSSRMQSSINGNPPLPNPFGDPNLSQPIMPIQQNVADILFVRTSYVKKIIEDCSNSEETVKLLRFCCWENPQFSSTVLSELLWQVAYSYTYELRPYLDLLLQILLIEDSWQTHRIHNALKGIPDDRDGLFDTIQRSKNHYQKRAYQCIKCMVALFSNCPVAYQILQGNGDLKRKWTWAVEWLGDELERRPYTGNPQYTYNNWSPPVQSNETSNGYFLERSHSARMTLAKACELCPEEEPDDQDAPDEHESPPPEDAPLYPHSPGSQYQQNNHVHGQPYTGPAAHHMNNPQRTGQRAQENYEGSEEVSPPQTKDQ
UniProt O00487, sequence (O00487 whole entry): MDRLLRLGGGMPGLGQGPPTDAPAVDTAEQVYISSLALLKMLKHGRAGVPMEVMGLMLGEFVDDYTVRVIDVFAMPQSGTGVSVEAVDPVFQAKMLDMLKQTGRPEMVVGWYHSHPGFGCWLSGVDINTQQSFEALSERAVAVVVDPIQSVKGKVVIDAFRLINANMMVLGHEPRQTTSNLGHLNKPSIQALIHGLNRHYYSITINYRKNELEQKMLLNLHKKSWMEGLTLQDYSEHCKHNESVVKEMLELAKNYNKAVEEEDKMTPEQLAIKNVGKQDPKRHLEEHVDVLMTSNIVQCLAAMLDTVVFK

C/C(=C\CNC(=O)CCl)c1cnn(C)c1.Cl
inactive: USP9X -0.138 | UniProt O00487 -0.0232 | UniProt O00507 -0.224 | UniProt P51784 -0.391 | UniProt Q5T2D3 -0.0109 | UniProt Q8TE49 -0.499 | UniProt Q9P2H5 -0.465 | UniProt Q9UGI0 -0.0207 | YOD1 -0.155
